This passage reports growth results from PubChem BioAssay (NCI).

The panel holds about 83,000 compounds, 20% with a hit somewhere; the sample as a whole holds those more often.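 How to read the values: 0–100, growth inhibition (40 = 60% inhibited); 0, no net growth; -100 to 0, cell death (-40 = 40% of starting cells died; -100 = all dead).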 Active and inactive are the calls of the source. How the source made its calls: active means growth percent below 10; inactive means the rest.

This assay has as its system M14 melanoma. As to the kind of experiment: NCI-60 one-dose screen, 48 h (100 = growth as untreated, 0 = no growth, -100 = all killed). As to conditions: 10 µM unless noted.
Consider `O=C(Nc1ccc2c(ccn2Cc2ccccn2)c1)c1ccnnc1`, for which the growth is 99.7% (inactive).
To `N#C/C(=C\c1ccc(-c2ccc(Cl)cc2Cl)o1)c1ccc(F)cc1` belongs 95.3% (inactive).
Turning to `COc1ccc(/C(N)=N/C(N)=N/c2nc3ccccc3s2)cc1`, the growth was 81.4% (inactive).
Consider `Nc1nc(-c2cccc([N+](=O)[O-])c2)c(N=Nc2ccccc2)s1`, for which the growth is 57.7% (inactive).
For `CNC(=O)c1cc(Oc2ccc3nc(NC(=O)c4cc(N5CCOCC5)cc(C(F)(F)F)c4)sc3c2)ccn1`, the growth is 77.5% (inactive).
To `C=C(C)[C@@H]1CC[C@]2(COP(=O)(OCC)OCC)CC[C@]3(C)[C@H](CC[C@@H]4[C@@]5(C)CCCNC(C)(C)[C@@H]5CC[C@]43C)[C@@H]12` belongs -46.4% (active); to `CCCn1cnc2c(c1=N)C(c1ccc(F)cc1)c1sc3c(CC)cccc3c1O2` (configuration not stated), 13.3% (inactive).
Consider `CC1(C)[C@@H](O)CC[C@]2(C)[C@H]3CC[C@@H]4[C@H]5[C@H](C(=O)/C=C\c6ccc([N+](=O)[O-])cc6)CC[C@]5(O)CC[C@@]4(C)[C@]3(C)CC[C@@H]12`, for which the growth is 42.6% (inactive).
On to `c1cc(-c2nc3ccc4[nH]ncc4c3c3c2CCCC3)[nH]n1`, for which the growth was 39.7% (inactive).
To `O=C(CSc1nc2ccccc2c(=O)n1-c1ccccc1)Nc1ccc(-c2nc3ccc([N+](=O)[O-])cc3[nH]2)cc1` belongs 93.3% (inactive); to `C[C@@H](Nc1ncnc2ccc(-c3cnc(Cl)c(NS(C)(=O)=O)c3)cc12)c1ccccc1`, 69.1% (inactive).
To `CC(=O)Nc1cccc(Nc2nc(N[C@H](C)c3ccccc3)c3ccccc3n2)c1` belongs 58.7% (inactive).
